# Results published in PMC4336329 (PLoS ONE, 2015).
# About 14,000 (4.5%) of roughly 310,000 compounds showed an effect of 50% or more. The effect is printed as a negative number. The full list was thinned out, with strong results kept by preference.
# Biological target: human ether-à-go-go-related gene (hERG) potassium channel (human, UniProt Q12809)
# Experiment: primary screen, population patch clamp on CHO cells stably expressing hERG; higher = less effect of the substance
# 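Note: peak tail current of the secondary pulse compared with the same well before compound.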
# Sequence of human ether-à-go-go-related gene (hERG) potassium channel (Q12809 whole entry, looked up): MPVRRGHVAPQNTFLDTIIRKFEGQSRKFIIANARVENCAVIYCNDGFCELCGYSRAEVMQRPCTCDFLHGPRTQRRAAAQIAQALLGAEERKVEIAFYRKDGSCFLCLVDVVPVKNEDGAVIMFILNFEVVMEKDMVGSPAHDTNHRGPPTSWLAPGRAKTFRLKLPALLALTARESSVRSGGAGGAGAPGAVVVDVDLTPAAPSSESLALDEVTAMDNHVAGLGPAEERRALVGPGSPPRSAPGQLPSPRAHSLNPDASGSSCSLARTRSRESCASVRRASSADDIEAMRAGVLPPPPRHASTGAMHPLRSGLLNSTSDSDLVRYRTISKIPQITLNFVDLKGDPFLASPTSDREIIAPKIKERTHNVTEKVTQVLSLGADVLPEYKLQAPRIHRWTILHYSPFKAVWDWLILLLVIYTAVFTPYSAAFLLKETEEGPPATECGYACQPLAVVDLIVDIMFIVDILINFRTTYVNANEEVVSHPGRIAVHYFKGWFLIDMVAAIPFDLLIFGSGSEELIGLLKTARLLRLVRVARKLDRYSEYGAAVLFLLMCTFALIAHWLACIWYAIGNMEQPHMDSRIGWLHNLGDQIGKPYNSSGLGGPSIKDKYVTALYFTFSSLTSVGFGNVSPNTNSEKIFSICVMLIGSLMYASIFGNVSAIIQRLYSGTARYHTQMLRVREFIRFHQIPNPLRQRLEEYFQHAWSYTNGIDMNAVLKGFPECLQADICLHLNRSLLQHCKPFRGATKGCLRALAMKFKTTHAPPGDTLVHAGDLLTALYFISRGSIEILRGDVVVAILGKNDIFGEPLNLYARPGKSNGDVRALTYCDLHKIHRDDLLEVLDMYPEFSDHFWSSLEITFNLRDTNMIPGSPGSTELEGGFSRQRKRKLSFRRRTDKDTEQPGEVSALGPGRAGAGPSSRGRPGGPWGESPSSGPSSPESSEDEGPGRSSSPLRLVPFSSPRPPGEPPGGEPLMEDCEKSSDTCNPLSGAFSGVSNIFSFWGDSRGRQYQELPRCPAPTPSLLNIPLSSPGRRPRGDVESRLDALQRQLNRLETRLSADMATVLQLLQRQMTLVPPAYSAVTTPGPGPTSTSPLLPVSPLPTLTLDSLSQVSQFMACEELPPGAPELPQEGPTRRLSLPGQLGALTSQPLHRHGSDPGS
row,Structure (SMILES),"hERG current change (%, negative = inhibition) at 10uM"
1,COc1cccc(-c2ccc(NC(=O)C3CCCN(Cc4ccc(CO)o4)C3)cc2)c1 (stereo not shown),2.83%
2,O=C(CSc1nncs1)N1CCN(C(=O)c2ccco2)CC1,5.31%
3,O=C(c1cccn2c(=O)c3ccccc3nc12)N1CCN(c2ccccn2)CC1,-53%
4,N#CCC(=O)N/N=C/c1ccccc1Cl,6.55%
5,CCOc1ccccc1/C=N/NC(=O)c1nnn(-c2nonc2N)c1CN1CCC(C)CC1,9.08%
6,CC(=O)c1cccc(NC(=O)C(C)OC(=O)Cc2c[nH]c3ccccc23)c1 (stereo not shown),-2.32%
7,COc1nc(N/N=C/c2cc3c(cc2Br)OCO3)nc(N2CCOCC2)n1,-27.8%
8,CCS(=O)(=O)N1CCCC(C(=O)NC2CCC(C)CC2)C1 (stereo not shown),6.05%
9,COc1ccccc1NC(=O)CN(Cc1ccco1)C(=O)c1cncc(Br)c1,-22.4%
10,COc1cc(CN2CCN(C(C)C)C(CCO)C2)ccc1OCc1ccccc1 (stereo not shown),-55.2%
11,COc1ccc(N(CC(=O)NCCSCc2ccc(C)cc2)S(=O)(=O)c2ccccc2)cc1,3.04%
12,Cc1noc(C)c1S(=O)(=O)N1CCC(C(=O)N2CCN(c3ccc(F)cc3)CC2)CC1,-41.4%
13,CCCN(CCC)Cc1c(C(=O)N/N=C/c2ccc(Br)cc2)nnn1-c1nonc1N,-15.3%
14,CCN(CC(=O)Nc1ccc(NC(C)=O)cc1)C(=O)/C=C/c1ccc2c(c1)OCO2,0.823%
15,Cc1ccc(S(=O)(=O)C(C#N)c2nc3ccccc3nc2OC(C)C)cc1 (stereo not shown),-5.65%
16,Cc1ccc(C(=O)OCC(=O)c2ccc(S(=O)(=O)N3CCCCC3)cc2)o1,-20.3%

row,Structure (SMILES),"hERG current change (%, negative = inhibition) at 10uM"
1,CCCn1c(=N)c(S(=O)(=O)c2ccc(F)cc2)cc2c(=O)n3ccccc3nc21,-8.53%
2,O=C(CCC(=O)c1ccc(Cl)s1)Nc1ncccc1O,-28.2%
3,Cc1ccc(S(=O)(=O)c2c(C)cc(C)[nH]c2=O)cc1,20.3%
4,CC(=O)Oc1ccc(NC(=O)Cc2ccccc2)cc1,24.9%
5,CN(c1ccccc1C(=O)Nc1cccc([N+](=O)[O-])c1)S(C)(=O)=O,-20%
6,CC1CCN(c2nc3c(c(=O)[nH]c(=O)n3C)n2CC(C)CSc2nnnn2-c2ccccc2)CC1 (stereo not shown),-57.6%
7,CNC(=O)Nc1ccc(C2SCCS2)cc1,7.02%
8,COc1ccc(C(=O)Nc2ccc(N3CCOCC3)cc2)cc1OC,1.36%
9,O=C(Nc1cc(S(=O)(=O)N2CCOCC2)ccc1OCC(F)(F)F)C1=COCCO1,-42.8%
10,CCN(CC)c1ccc(-n2c(C)cc(C=O)c2C)cc1,6.33%
11,CCCCN(CCCC)CCCNC(=O)C1CC(c2ccc(C(F)(F)F)cc2)=NO1 (stereo not shown),-72.3%
12,O=C(COc1ccccc1)N1CCN(c2ccc([N+](=O)[O-])c(N3CCCCC3)c2)CC1,-13.6%
13,Fc1ccc(-n2c(-c3ccc4ccccc4n3)n[nH]c2=S)cc1Cl,31%
14,COc1ccc(C2CC(c3ccc(F)cc3)n3nc(NC(=O)c4ccco4)nc3N2)cc1 (stereo not shown),-60.3%
15,COc1cccc(-c2nc(NCC3CCCO3)c3ccccc3n2)c1O (stereo not shown),-21.2%
